Structures are written as SMILES. Hit rate of the full screen: of about 69,000 compounds, about 8,600 (12%) showed an effect of 50% or more. The full list was thinned out, with strong results kept by preference.

This passage reports INHIBITION results from ChEMBL document CHEMBL4513216, “Probing the Open Global Health Chemical Diversity Library for Multistage-Active Starting Points for Next-Generation Antimalarials” (ACS Infect Dis, 2020).

This experiment deals with Plasmodium berghei. As to the kind of experiment: Screen against P. berghei liver stage (PbLuc), transformed with Luciferase, at 10uM. In kind it is functional, HepG2. Particulars: tested at 10 uM.
For `Fc1ccc(CN2C[C@@H](OCc3ccccn3)[C@H]3COC[C@H]32)cc1`, the INHIBITION was 43.9%.

With `CC(C)N1CCCC1c1cc(CO)[nH]n1` (stereo unspecified), the INHIBITION was 9.585%. The value for `CCc1noc(C2CC(=O)N(CCN(C)C)C2)n1` (stereo unspecified) was 35.1%; that for `Cc1noc(C)c1CN1CCc2ncnc(-c3ccc(F)cc3)c2CC1` was 67.5%. Consider `CC(=O)c1ccccc1-c1nc(CC2CCN(C)CC2)no1`, for which the INHIBITION was determined as 24.7%.

On to `Cn1cc(C2CC(=O)NC23CCN(C(=O)NC2CC2)CC3)cn1` (stereo unspecified), for which the INHIBITION was found to be 62.9%. For the molecule `OCCN1CCN(Cc2cc3c(cc2Br)OCCO3)CC1`, the INHIBITION is 31.5%. Consider `CNc1nc(C2CCCN2C(C)=O)nc2c1CN(CCO)CC2` (stereo unspecified), for which the INHIBITION was 11.5%.

Take `COC(=O)c1cc(OC)c(OC)cc1N(C)S(C)(=O)=O`: the INHIBITION worked out at 44.3%. In the case of `Cc1noc(C)c1CN1C[C@H]2CNC[C@H]2C1`, the INHIBITION is given as -19.2%. Consider `Cc1ccccc1-n1nccc1NC(=O)CCOC(C)C`, for which the INHIBITION was determined as 43.8%. Regarding `CN(C)CC(=O)N1CCC2(CC1)COC(COc1ccccn1)C2` (stereo unspecified), the INHIBITION is given as 35.3%.

In the case of `C[C@@H]1C[C@@H]2CCN(Cc3ccncc3)C[C@H]2O1`, the INHIBITION was 15.9%. Regarding `N#Cc1ccc(N2CCC(OCCc3ccccc3)CC2)nc1`, the INHIBITION is given as 45.5%. The value for `Cc1nc(CN2CCN(C(=O)Cc3cccc(Cl)c3)CC2)no1` was -2.04%; that for `O=C(O)c1cc2c(nc1-c1ccoc1)CCN(Cc1ccco1)CC2` was 34.6%. Take `CC(C)N1CCC(C(=O)N2CCC(C(O)c3nccn3C)CC2)CC1` (stereo unspecified): the INHIBITION worked out at 9.41%. `COc1cc(C2SCC(=O)Nc3ccsc32)cc(OC)c1O` (stereo unspecified): the INHIBITION is 43.7%. With `Cc1ncnc2c1CCN(Cc1ccccn1)CC2`, the INHIBITION was -64.8%. As for `NC(=O)c1cn[nH]c1NC(=O)c1ccc2c(c1)OCO2`, the figure is -16.4%; as for `N#Cc1cccc(C(=O)NC2CCc3c(ccc(=O)n3CC3CC3)C2)c1` (stereo unspecified), -19.2%; as for `CC(C)C(NC(=O)Cn1ccc(=O)n(C)c1=O)c1ccc(F)cc1` (stereo unspecified), 53.8%. For `O=C(c1cc2cc(F)ccc2[nH]1)N1CCCCC1Cn1cccn1` (stereo unspecified), the INHIBITION is recorded as -12.2%.

Consider `NCCC(=O)Nc1ccc(-c2ccccc2)cc1`, for which the INHIBITION stood at 14.5%. The value for `c1ccc(CO[C@H]2CC[C@H]3[C@H]2OCCN3CCN2CCCCC2)nc1` was 40.3%. On to `Cc1nc2c(c(NCc3cc4ccccc4s3)n1)CCNCC2`, for which the INHIBITION was 46.1%. As for `Cc1c(F)cccc1S(=O)(=O)Nc1noc(C(C)C)n1`, the figure is 10.2%; as for `COc1ccc(CN2CCCC2c2cccc(F)c2)c(OC)c1OC` (stereo unspecified), 16%; as for `CN1C(=O)CC2(CCN(S(=O)(=O)N(C)C)CC2)c2ccccc21`, 27.5%.

For the molecule `COc1cccc(CN(C)Cc2cccc(C#N)c2)c1OC`, the INHIBITION was found to be -3.19%.

As to `Cc1ccc2nc(-c3cnc(N)nc3)cc(C(=O)N(C)C)c2c1`, the INHIBITION came out at 13.5%. The value for `Cc1nc(-c2cn(CCN)nn2)n(-c2ccc(C(F)(F)F)cc2)n1` was 76.8%; that for `COCC(=O)N1CCOCC2(CCN(Cc3cccs3)C2)C1` (stereo unspecified) was -13.2%. With `C=c1ccoc1=C1NN=C(CNCC2CCCN2c2cccnn2)O1` (stereo unspecified), the INHIBITION is 18.5%. On to `COc1ccc(S(=O)(=O)N2CCc3ccc(Cl)cc32)cc1C(=O)O`, for which the INHIBITION is -54.6%. In the case of `c1ccc2c(c1)CCN2c1nc(N2CCOCC2)c2nn[nH]c2n1`, the INHIBITION is reported as 39.9%. Take `CC(NCCCc1cnn(C)c1)c1ccc(Cl)s1` (stereo unspecified): the INHIBITION was 51.7%. With `COc1ccccc1C(=O)N1CCOCC1c1c(C)n[nH]c1C` (stereo unspecified), the INHIBITION was determined as -34.8%. As to `COC(CNC(=O)C1CCCC1)c1ccc(C)s1` (stereo unspecified), the INHIBITION is 24.7%. Consider `O=C1CCCN1CCCC(=O)N1CCCCC1c1ccc(F)cc1` (stereo unspecified), for which the INHIBITION was 74.9%. As to `CC(C)C1CN(c2ncccn2)CCC(=O)N1CC1CC1` (stereo unspecified), the INHIBITION came out at 9.63%.

Regarding `CCOCCN1CCN(c2ccc(C#N)cn2)CC1CC` (stereo unspecified), the INHIBITION stood at 2.91%. As to `COc1ccc(C)cc1C(=O)N1C[C@@H](CN(C)CCO)[C@@H](CO)C1`, the INHIBITION was 56.9%. In the case of `CCc1nc(C2CCCN(C(=O)c3ccc(O)nc3)C2)no1` (stereo unspecified), the INHIBITION is recorded as 43.2%. For `O=c1[nH]c2nc(N3CCOCC3)ncc2c(=O)n1-c1cccc(F)c1`, the INHIBITION is 31.7%. As for `CN(C)CC(=O)N1CCC2(CC1)Cc1ccccc1CN(C)C2=O`, the figure is 18.6%; as for `Cc1ncsc1CN1C[C@@H]2COC[C@]2(CNC(=O)c2ccccc2)C1`, -49.6%; as for `Cn1ncc2c1NC(=O)CC2c1c(Cl)cccc1Cl` (stereo unspecified), 25.1%.

Take `CNC(=O)c1cccnc1NCCOc1ccccc1`: the INHIBITION is recorded as -81.6%. `Cc1nc(C2(O)CCCNCC2)sc1CCOc1ccccc1Cl` (stereo unspecified): the INHIBITION is 55.6%. Take `CCNC(=O)[C@@H]1C[C@@H](N)CN1Cc1ccc2cccc(Cl)c2n1`: the INHIBITION is reported as 11.9%. On to `O=C1NCC2=Nc3ccccc3NC(c3ccc(O)cc3)C12` (stereo unspecified), for which the INHIBITION stood at -72.4%. As for `CN(CC1CCOC1)S(=O)(=O)c1cccc(C(=O)N2CCOCC2)c1` (stereo unspecified), the INHIBITION was determined as 1.19%.

`CNc1snc(C)c1C(=O)N1CCCC(n2nc(C)nc2C)C1` (stereo unspecified): the INHIBITION was 19.4%. With `CS(=O)(=O)N1C[C@@H]2CCN(C(=O)c3cscn3)[C@@H]2C1`, the INHIBITION was 31.5%. Consider `COC1CCCOC12CCN(C(=O)c1ccc3[nH]nnc3c1)CC2` (stereo unspecified), for which the INHIBITION is given as -29.9%. Take `Cc1ccc(C2CCCN2S(=O)(=O)N(C)Cc2nccn2C)o1` (stereo unspecified): the INHIBITION worked out at 40.8%. As for `Cc1cc(CNC(C)Cn2cncn2)ccc1Br` (stereo unspecified), the figure is 41.4%; as for `O=C(Cc1cccnc1)N1CCC2(CCN(C3CCOC3)CC2)C1` (stereo unspecified), -1.83%; as for `CCOn1c(SC(C)C)nc2ccccc2c1=O`, 56.3%. As to `Cn1cc(-c2cc(C(F)(F)F)nn2CCC#N)cn1`, the INHIBITION is recorded as 20.1%. Take `CCNC(=O)c1nnc2ccc(N3CCOCC3)cc2n1`: the INHIBITION was 30%. As for `O=C(O)C1CCCN(C(=O)CCn2ccc3c(Cl)cccc32)C1` (stereo unspecified), the figure is 63.1%. `O=C(C1CC1)N1CCCC(c2nc(O)cc(-c3ccncc3)n2)C1` (stereo unspecified): the INHIBITION is listed as 47.2%. As for `c1cnc(N2CCCC(c3cc4cccnc4[nH]3)C2)nc1` (stereo unspecified), the INHIBITION turned out to be 72.5%.

For the molecule `c1cc(CCNc2ncc(-c3cnccn3)c(C3CC3)n2)ccn1`, the INHIBITION came out at 28.5%. For `CC(=O)N1CCC2(C1)c1ccccc1S(=O)(=O)N2Cc1ccccc1` (stereo unspecified), the INHIBITION was 6.72%. The value for `CC(C)(C)CC(=O)N1CCCC2(CC(C(=O)Nc3ccccc3)=NO2)C1` (stereo unspecified) was -32%; that for `COc1cc(N2C[C@@H]3COC[C@]3(C(=O)NC3CC(F)(F)C3)C2)ncn1` was 31.4%. The value for `CNS(=O)(=O)c1ccc(CNC(=O)NCC2CCOC2)cc1` (stereo unspecified) was 21.9%; that for `CC(C)Oc1ccc(C(=O)N2CC[C@H](O)[C@@H](n3ccnc3)CC2)cc1` was 26.3%; that for `Cc1n[nH]c(C2CN(C(=O)Cn3ccccc3=O)CCO2)n1` (stereo unspecified) was 34.5%. In the case of `CCC(NC(=O)c1cccc(N2CCCC2=O)c1)c1ccc(OC)cc1` (stereo unspecified), the INHIBITION is reported as 52.6%.

As to `CCC(CN1CCCC1)n1cncc1-c1cnn(Cc2ccccc2)c1` (stereo unspecified), the INHIBITION amounted to 3.5%.

`COc1ccc2ncn(Cc3ncc[nH]3)c(=O)c2c1`: the INHIBITION came out at -64.3%.

Take `NC(=O)[C@H]1CCCN(c2nccc(-c3ccncc3)n2)C1`: the INHIBITION was 10%. Take `Cc1cc(C(=O)N2CCC(n3cc(CO)nn3)CC2)ccc1F`: the INHIBITION amounted to 39.3%. The value for `COc1ccc(C)cc1-n1ccc(C(=O)NCC2CCCOC2)n1` (stereo unspecified) was 17.3%; that for `O=C(O)c1cncc(Cc2ccc(F)cc2)c1` was -3.02%.

Regarding `Cc1nn(C)cc1CN1CCCC(n2c(=O)oc3ccccc32)C1` (stereo unspecified), the INHIBITION is 43.35%. On to `CC/C=C(\C)CN1CCC(CNC(=O)c2c[nH]c(=O)c(Cl)c2)C1` (stereo unspecified), for which the INHIBITION was found to be 63.8%. For the molecule `O=c1c(NCCO)c(N2CCN(c3ccccc3)CC2)c1=O`, the INHIBITION is 29.8%. The value for `CCC(=O)N1CCC2(C=C(C(=O)N(C)C)c3ccccc32)CC1` was 53%. As for `Cc1cccc(N2CCN(CCC(=O)NCc3cccnc3)CC2)c1`, the figure is 27.6%; as for `CCN1C(=O)CCC12CCC(NC(=O)c1cnccn1)CC2` (stereo unspecified), -43%.

Turning to `CC(=O)c1cccc(OC(C)C(=O)Nc2cnn(CCN(C)C)c2)c1` (stereo unspecified), the INHIBITION worked out at 34.2%. As for `COc1cc(C)ccc1OCC(=O)NS(=O)(=O)c1ccc(Br)s1`, the figure is -2.19%; as for `Cc1nc(CN2C[C@@H]3CN(C(=O)c4ccoc4C)C[C@@H]3C2=O)cs1`, 64.9%.

As for `Cc1nc(C(=O)N2CCOC(Cc3ccc(F)cc3)C2)co1` (stereo unspecified), the INHIBITION came out at -23.4%.

In the case of `CCN(CC)C(C(=O)Nc1ccc2c(c1)CCC(=O)N2)c1ccccc1` (stereo unspecified), the INHIBITION was 56.8%.

For the molecule `CC1(C)CN=C(N2CCN(CC3CCCO3)CC2)S1` (stereo unspecified), the INHIBITION came to 25.5%.

On to `Cc1c(C2CC2)n[nH]c1NC(=O)C1CCCN(C(=O)NCC(C)C)C1` (stereo unspecified), for which the INHIBITION worked out at 35.7%. On to `COc1ccc2c(c1)OCC(CNC(=O)c1ccc3[nH]nnc3c1)C2` (stereo unspecified), for which the INHIBITION is 4.52%. For the molecule `COCCC(=O)N1CCC2(CN(Cc3ccc(OC)c(F)c3)C2)C1`, the INHIBITION amounted to -44.8%. `CCN(CC)c1nc2ccsc2c(=O)n1CCC(=O)NCc1ccco1`: the INHIBITION was found to be 55.7%. With `CCC[C@H]1CN(Cc2cc(C#N)n(C)c2C)C[C@@H]1NS(=O)(=O)CC`, the INHIBITION was 61.8%. As to `CCC(=O)N1CCC2(COCc3cnc(N4CCOCC4)nc32)C1` (stereo unspecified), the INHIBITION is 57.9%. Regarding `CCN(CCCNc1ncnc2cc(F)c(F)cc12)S(C)(=O)=O`, the INHIBITION is -4.93%. Consider `Cc1cc2ccccc2n1CCC(=O)NCc1ncc[nH]1`, for which the INHIBITION was determined as 20.5%. On to `CN(C)C(=O)CN1C[C@H]2CC[C@@H](C1)N(C/C=C/c1ccc(F)cc1)C2`, for which the INHIBITION is recorded as 52.5%. `COc1ccc(C(N)=O)cc1NCc1noc(-c2ccsc2)n1`: the INHIBITION is 9.06%. With `CCN(C)c1ccc(CNC(=O)c2cc(C(N)=O)cs2)cc1F`, the INHIBITION is given as -59.2%.

`c1cnnc(N2CCCC2CNCc2nc(-c3cccs3)no2)c1` (stereo unspecified): the INHIBITION stood at 31.9%. For `COc1ccc2c(c1)CN(CC1CC1)C(=O)CCN2CC(C)(C)O`, the INHIBITION is 23.7%.

With `Cc1ccsc1C(=O)N1CCc2ncc(CN(C)C)n2CC1`, the INHIBITION was 62.9%. For the molecule `CN1CCC(NC(=O)[C@H]2CC[C@@H]3[C@@H](CCN3c3ncccn3)O2)CC1`, the INHIBITION is 18.5%.
